The source made the active and inactive calls. Rule for the calls: active = hit-call score of the fitted dose curve at least 0.9, where 1 is the maximum; inactive = score below 0.9.
Columns and labels:
Conditions in all cases: mRNA level, 48 h; actives raise or lower the signal
[1] = read-out: Intercellular Adhesion Molecule 1 (ICAM1), ICAM1 (gene 3383); assay: LTEA_HepaRG_ICAM1: Life Technologies and Expression Analysis (LTEA) Assay for Intercellular Adhesion Molecule 1 (ICAM1) using HepaRG (AID 2283507)
Summary of the method: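 ICAM1 transcript levels measured by qRT-PCR, normalized to three housekeeping genes (ACTB, GAPDH, POLR2A), after 48 h chemical exposure of HepaRG cells. Duplicate eight-point half-log series from 100 uM in 0.5% DMSO; gain or loss fitted against vehicle.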

[2] = read-out: Interleukin 6 (IL6), IL6 (gene 3569); assay: LTEA_HepaRG_IL6: Life Technologies and Expression Analysis (LTEA) Assay for Interleukin 6 (IL6) using HepaRG (AID 2283509)
Summary of the method: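 HepaRG, ~100,000 cells/well, 48 h pre-culture; serum-free induction medium; cmpd 8-pt half-log from 100 uM, 0.5% DMSO, duplicate, 48 h. Lysis in RLT, TaqMan qRT-PCR; gain or loss vs DMSO.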

[3] = read-out: Interleukin 6 Receptor (IL6R), IL6R (gene 3570); assay: LTEA_HepaRG_IL6R: Life Technologies and Expression Analysis (LTEA) Assay for Interleukin 6 Receptor (IL6R) using HepaRG (AID 2283510)
Summary of the method: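 Differentiated HepaRG cells, plated 48 h, then exposed in duplicate for 48 h in serum-free induction medium to 8 half-log concentrations (top 100 uM, 0.5% DMSO). IL6R mRNA measured by TaqMan qRT-PCR, normalized to ACTB/GAPDH/POLR2A; bidirectional fit vs DMSO.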

[4] = read-out: Potassium channel subfamily K member 1 (KCNK1), KCNK1 (gene 3775); assay: LTEA_HepaRG_KCNK1: Life Technologies and Expression Analysis (LTEA) Assay for Potassium channel subfamily K member 1 (KCNK1) using HepaRG (AID 2283511)
Summary of the method: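 Gain or loss of KCNK1 mRNA is the read-out, quantified by qRT-PCR against three housekeeping genes after 48 h chemical treatment of human HepaRG liver cells. Concentrations ran from 100 uM downward in half-log steps, vehicle 0.5% DMSO.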

[5] = read-out: Keratin 19 (KRT19), KRT19 (gene 3880); assay: LTEA_HepaRG_KRT19: Life Technologies and Expression Analysis (LTEA) Assay for Keratin 19 (KRT19) using HepaRG (AID 2283512)
Summary of the method: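 KRT19 transcript measured by TaqMan qRT-PCR, referenced to three housekeeping genes, after HepaRG cells received test chemicals for 48 h. Eight half-log concentrations, top 100 uM, 0.5% DMSO vehicle; increases and decreases both fitted.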

[6] = read-out: JUN Transcription Factor, JUN (gene 3725); assay: LTEA_HepaRG_JUN: Life Technologies and Expression Analysis (LTEA) Assay for JUN Transcription Factor using HepaRG (AID 2283513)
Summary of the method: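 HepaRG cells, 48 h post-plating, exposed 48 h in serum-free induction medium to 8-point half-log series (top 100 uM, 0.5% DMSO), duplicate; mRNA by qRT-PCR (TaqMan, Fluidigm), normalized to ACTB/GAPDH/POLR2A; bidirectional fit vs DMSO.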

[7] = read-out: Lipase C (LIPC), LIPC (gene 3990); assay: LTEA_HepaRG_LIPC: Life Technologies and Expression Analysis (LTEA) Assay for Lipase C (LIPC) using HepaRG (AID 2283514)
Summary of the method: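 Read-out is LIPC transcript level by TaqMan qRT-PCR, normalized to three housekeeping genes, after 48 h chemical treatment of human HepaRG liver cells. Curves span eight concentrations topping at 100 uM; activity in either direction scored relative to 0.5% DMSO.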

[8] = read-out: Lipoprotein lipase (LPL), LPL (gene 4023); assay: LTEA_HepaRG_LPL: Life Technologies and Expression Analysis (LTEA) Assay for Lipoprotein lipase (LPL) using HepaRG (AID 2283515)
Summary of the method: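 Read-out is LPL transcript level by qRT-PCR, normalized to three housekeeping genes and fitted bidirectionally against the DMSO control. Human HepaRG cells received chemicals for 48 h at up to 100 uM.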

[9] = read-out: MicroRNA 122 (MIR122), gene 406906; assay: LTEA_HepaRG_MIR122: Life Technologies and Expression Analysis (LTEA) Assay for MicroRNA 122 (MIR122) using HepaRG (AID 2283516); note: the transcript read is the microRNA miR-122
Summary of the method: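 Differentiated human HepaRG cells in serum-free induction medium exposed 48 h to 8 half-log concentrations from 100 uM in 0.5% DMSO, duplicate. MIR122 quantified by Fluidigm TaqMan qRT-PCR, normalised to ACTB, GAPDH, POLR2A; fold change fitted bidirectionally versus DMSO.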

[10] = read-out: matrix metalloproteinase-10 (MMP10), MMP10 (gene 4319); assay: LTEA_HepaRG_MMP10: Life Technologies and Expression Analysis (LTEA) Assay for matrix metalloproteinase-10 (MMP10) using HepaRG (AID 2283517)
Summary of the method: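 Gain or loss of MMP10 mRNA is fitted relative to the 0.5% DMSO vehicle. The human hepatic line HepaRG receives a 48-hour serum-free exposure, in duplicate, with a maximum concentration of 100 uM.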

MYC, MYC (gene 4609) = assay: LTEA_HepaRG_MYC: Life Technologies and Expression Analysis (LTEA) Assay for MYC using HepaRG (AID 2283518)
Summary of the method: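 MYC transcript changes, up or down relative to 0.5% DMSO, from TaqMan qRT-PCR normalized to three housekeeping genes. Human HepaRG cultures received chemicals for 48 h at eight half-log concentrations up to 100 uM, in duplicate.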

[11] = read-out: matrix metalloproteinase-3 (MMP3), MMP3 (gene 4314); assay: LTEA_HepaRG_MMP3: Life Technologies and Expression Analysis (LTEA) Assay for matrix metalloproteinase-3 (MMP3) using HepaRG (AID 2283519)
Summary of the method: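 HepaRG, human; 48 h dosing, 8 conc. (max 100 uM, half-log), duplicate, 0.5% DMSO. Readout: MMP3 transcript by Fluidigm TaqMan qRT-PCR, ACTB/GAPDH/POLR2A-normalised. Gain or loss fitted vs DMSO.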

[12] = read-out: Paternally Expressed 10 (PEG10), PEG10 (gene 23089); assay: LTEA_HepaRG_PEG10: Life Technologies and Expression Analysis (LTEA) Assay for Paternally Expressed 10 (PEG10) using HepaRG (AID 2283520)
Summary of the method: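 Differentiated HepaRG cells exposed 48 h in serum-free induction medium to eight half-log concentrations topping at 100 uM, 0.5% DMSO, in duplicate. PEG10 mRNA quantified by TaqMan qRT-PCR, normalized to ACTB, GAPDH and POLR2A; bidirectional fit versus DMSO.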

[13] = read-out: Nuclear factor NF-kappa-B p105 subunit (Homo sapiens) (UniProt P19838); assay: LTEA_HepaRG_NFKB1: Life Technologies and Expression Analysis (LTEA) Assay for Nuclear Factor Kappa B Subunit 1 (NFKB1) using HepaRG (AID 2283521)
Summary of the method: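 HepaRG, 48 h exposure; 8-pt half-log series from 100 uM in 0.5% DMSO; duplicates. Readout: NFKB1 mRNA by qRT-PCR (Fluidigm arrays), housekeeping-normalized. Gain/loss fit vs DMSO baseline.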

[14] = read-out: Protein phosphatase 2A (PPP2R4), PTPA (gene 5524); assay: LTEA_HepaRG_PPP2R4: Life Technologies and Expression Analysis (LTEA) Assay for Protein phosphatase 2A (PPP2R4) using HepaRG (AID 2283522)
Summary of the method: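 Differentiated human HepaRG cells in serum-free induction medium were exposed 48 h to 8 concentrations (top 100 µM, half-log steps, duplicate) in 0.5% DMSO. PPP2R4 mRNA was measured by TaqMan qRT-PCR, normalised to ACTB, GAPDH and POLR2A, and fitted bidirectionally versus DMSO.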

[15] = read-out: Phosphatase and tensin (PTEN), PTEN (gene 5728); assay: LTEA_HepaRG_PTEN: Life Technologies and Expression Analysis (LTEA) Assay for Phosphatase and tensin (PTEN) using HepaRG (AID 2283523)
Summary of the method: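 Read-out is PTEN transcript level by multiplexed TaqMan qRT-PCR after 48 h chemical treatment of human HepaRG cultures in serum-free induction medium. Concentrations spanned 100 uM downward in half-log steps, 0.5% DMSO throughout; activity fitted in both directions against vehicle.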

[16] = read-out: solute carrier (SLC22A1), SLC22A1 (gene 6580); assay: LTEA_HepaRG_SLC22A1: Life Technologies and Expression Analysis (LTEA) Assay for solute carrier (SLC22A1) using HepaRG (AID 2283524)
Summary of the method: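 HepaRG (human liver line), 48 h dosing in serum-free induction medium; 8 conc., half-log down from 100 uM, 0.5% DMSO vehicle, duplicates. Endpoint: SLC22A1 mRNA, qRT-PCR, housekeeping-normalized; gain/loss fit vs DMSO.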

[17] = read-out: NAD(P)H dehydrogenase [quinone] 1 (NQO1), NQO1 (gene 1728); assay: LTEA_HepaRG_NQO1: Life Technologies and Expression Analysis (LTEA) Assay for NAD(P)H dehydrogenase [quinone] 1 (NQO1) using HepaRG (AID 2283526)
Summary of the method: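 Differentiated human HepaRG cells in serum-free induction medium, dosed in duplicate for 48 h at 8 half-log concentrations up to 100 uM in 0.5% DMSO. NQO1 mRNA by qRT-PCR normalized to ACTB, GAPDH, POLR2A; bidirectional fit versus DMSO baseline.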

[18] = read-out: Insulin-like growth factor-binding protein 1 (IGFBP1), IGFBP1 (gene 3484); assay: LTEA_HepaRG_IGFBP1: Life Technologies and Expression Analysis (LTEA) Assay for Insulin-like growth factor-binding protein 1 (IGFBP1) using HepaRG (AID 2283508)
Summary of the method: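 Read-out is qRT-PCR transcript level normalized to three housekeeping genes, fitted in both directions against 0.5% DMSO. Differentiated HepaRG cells received eight half-log concentrations (top 100 uM) in duplicate for 48 h in serum-free induction medium.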

[19] = read-out: Pyruvate Dehydrogenase Kinase 4 (PDK4), PDK4 (gene 5166); assay: LTEA_HepaRG_PDK4: Life Technologies and Expression Analysis (LTEA) Assay for Pyruvate Dehydrogenase Kinase 4 (PDK4) using HepaRG (AID 2283525)
Summary of the method: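 In this multiplexed human HepaRG expression assay, cells are treated 48 h with test chemicals across an eight-point range starting at 100 uM. PDK4 mRNA changes, normalized to ACTB/GAPDH/POLR2A, are fitted in both directions relative to vehicle.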

Measured: AC50

Sequence of Nuclear factor NF-kappa-B p105 subunit (Homo sapiens) (P19838 whole entry, looked up): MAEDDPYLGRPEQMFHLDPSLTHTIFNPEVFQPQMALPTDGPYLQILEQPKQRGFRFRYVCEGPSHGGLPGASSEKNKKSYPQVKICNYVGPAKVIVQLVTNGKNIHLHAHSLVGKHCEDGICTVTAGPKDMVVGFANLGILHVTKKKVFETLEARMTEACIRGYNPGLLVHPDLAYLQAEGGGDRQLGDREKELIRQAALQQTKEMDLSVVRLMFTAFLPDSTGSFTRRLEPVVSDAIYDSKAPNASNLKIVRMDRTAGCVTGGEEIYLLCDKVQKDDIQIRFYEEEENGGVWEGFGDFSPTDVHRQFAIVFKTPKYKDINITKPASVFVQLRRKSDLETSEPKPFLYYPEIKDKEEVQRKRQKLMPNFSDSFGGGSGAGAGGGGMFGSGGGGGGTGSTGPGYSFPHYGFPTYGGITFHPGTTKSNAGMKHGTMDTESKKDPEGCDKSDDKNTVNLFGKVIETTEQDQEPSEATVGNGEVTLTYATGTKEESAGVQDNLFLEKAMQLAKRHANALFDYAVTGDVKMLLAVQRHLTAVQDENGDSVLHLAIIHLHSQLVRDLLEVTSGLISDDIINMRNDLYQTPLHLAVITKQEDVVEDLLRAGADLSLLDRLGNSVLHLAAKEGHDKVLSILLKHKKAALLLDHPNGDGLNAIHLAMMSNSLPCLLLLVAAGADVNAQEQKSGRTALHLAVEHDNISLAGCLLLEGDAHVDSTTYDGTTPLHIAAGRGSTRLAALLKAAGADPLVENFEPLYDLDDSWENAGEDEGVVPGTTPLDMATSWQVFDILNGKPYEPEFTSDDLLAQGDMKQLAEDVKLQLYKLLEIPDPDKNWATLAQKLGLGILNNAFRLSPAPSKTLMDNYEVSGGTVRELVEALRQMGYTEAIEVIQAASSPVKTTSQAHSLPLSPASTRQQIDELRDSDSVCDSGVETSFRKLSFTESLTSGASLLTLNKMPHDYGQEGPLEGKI

COC(=O)c1ccccc1C(=O)O
not listed: [18] | [19]
inactive: all other assays above

N[C@@H](Cc1cc(I)c(Oc2ccc(O)c(I)c2)c(I)c1)C(=O)O
active: [1] 40 µM | [3] 40 µM | [5] 0.0152 µM | [7] 72.3 µM | [8] 0.00787 µM | [12] 8.92 µM | [16] 65.7 µM | [19] 0.0111 µM
not listed: [13]
inactive: all other assays above

CCCN(CCC)c1c([N+](=O)[O-])cc(C(F)(F)F)c(N)c1[N+](=O)[O-]
active: [7] 50 µM | MYC, MYC (gene 4609) 50 µM | [12] 17.4 µM | [16] 27.2 µM
not listed: [9] | [19]
inactive: all other assays above

OB(O)O
not listed: [13]
inactive: all other assays above

Cc1nn(C)c(Oc2ccccc2)c1C=NOCc1ccc(C(=O)OC(C)(C)C)cc1
inactive: [6] | [15] | [19] | [17]
active: [1] 16.8 µM | [18] 9.63 µM | [2] 5.23 µM | [3] 1.28 µM | [4] 12.9 µM | [5] 2.05 µM | [7] 24.2 µM | [8] 11.2 µM | [9] 30.3 µM | [10] 50 µM | MYC, MYC (gene 4609) 8.62 µM | [11] 34.4 µM | [12] 1.15 µM | [14] 5.33 µM | [16] 12.3 µM

CCCCCOC(=O)COc1cc(N2C(=O)C3=C(CCCC3)C2=O)c(F)cc1Cl
not listed: [13] | [19]
inactive: all other assays above

Source: PubChem BioAssay (EPA / NIEHS)
